Source: the supplement of paper PMC8371130
Structures can show the parent of a compound that is named as a salt.

Test system: HL-1
Experiment: relative cell viability (CellTiter-Glo) vs DMSO control (% of DMSO control); higher = more viable cells
How it was run: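 HL-1 mouse atrial cardiomyocytes were plated in 384-well plates at 1000 cells per well together with compounds at 40, 200, 1000 or 5000 nM in 0.01% DMSO. One day later, cells went to a hypoxic workstation (1% O2) for 48 h, then were reoxygenated for 24 h in a normal incubator, or stayed in normoxia for the same time. Cell viability was read by CellTiter-Glo luminescence and normalised to vehicle-treated control cells.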

[1] = oxygen condition: hypoxia 48 h (1% O2) + reoxygenation 24 h, 40 nM
[2] = oxygen condition: hypoxia 48 h (1% O2) + reoxygenation 24 h, 200 nM
[3] = oxygen condition: hypoxia 48 h (1% O2) + reoxygenation 24 h, 1000 nM
[4] = oxygen condition: hypoxia 48 h (1% O2) + reoxygenation 24 h, 5000 nM
[5] = oxygen condition: normoxia 72 h, 40 nM
[6] = oxygen condition: normoxia 72 h, 200 nM
[7] = oxygen condition: normoxia 72 h, 1000 nM
[8] = oxygen condition: normoxia 72 h, 5000 nM

SMILES | relative cell viability [1] | relative cell viability [2] | relative cell viability [3] | relative cell viability [4] | relative cell viability [5] | relative cell viability [6] | relative cell viability [7] | relative cell viability [8]
CN1C[C@@H]2C[C@H]1CN2c1cc2c(cc1F)c(=O)c(C(=O)O)cn2C1CC1 [Danofloxacin Mesylate] | 106 | 104 | 111 | 108 | 111 | 101 | 103 | 107
COc1ccc([C@H]2CNC(=O)C2)cc1OC1CCCC1 [S-(+)-Rolipram] | 103 | 92.3 | 89.4 | 90.4 | 95.6 | 101 | 98.7 | 103
CCCCC1=NC2(CCCC2)C(=O)N1Cc1ccc(-c2ccccc2-c2nnn[nH]2)cc1 [Irbesartan] | 103 | 102 | 107 | 108 | 107 | 105 | 102 | 107
CNC(=O)c1ccc(N2C(=S)N(c3ccc(C#N)c(C(F)(F)F)c3)C(=O)C2(C)C)cc1F | 99.6 | 103 | 51.5 | 106 | 99.6 | 102 | 106 | 109
CC12CC3CC(C)(C1)CC(N)(C3)C2 [Memantine HCl] | 105 | 105 | 101 | 106 | 94.5 | 101 | 108 | 93.4
CN1CCCC(n2nc(Cc3ccc(Cl)cc3)c3ccccc3c2=O)CC1 (stereo unspecified) [Azelastine hydrochloride] | 96.2 | 98.2 | 101 | 85.4 | 97.9 | 102 | 96.4 | 84.2
Nc1ncn([C@H]2C[C@H](O)[C@@H](CO)O2)c(=O)n1 [Decitabine] | 103 | 104 | 94.1 | 65.4 | 101 | 104 | 91.2 | 58.2
C[C@H](CS)C(=O)N1CCC[C@H]1C(=O)O [Captopril] | 108 | 103 | 105 | 109 | 105 | 97.2 | 106 | 113
CCC(CC)[C@H](NC(C)=O)[C@@H]1[C@H](O)[C@@H](C(=O)O)C[C@H]1NC(=N)N [Peramivir Trihydrate] | 101 | 99.2 | 107 | 111 | 112 | 109 | 103 | 116
CCOC(=O)OC(C)OC1=C(C(=O)Nc2ccccn2)N(C)S(=O)(=O)c2ccccc21 (stereo unspecified) [Ampiroxicam] | 110 | 102 | 104 | 121 | 101 | 101 | 102 | 120
CNC(=O)CN(CCN(CCN(CC(=O)[O-])CC(=O)NC)CC(=O)[O-])CC(=O)[O-].[Gd+3] [Gadodiamide] | 98 | 104 | 98.5 | 106 | 103 | 98.8 | 107 | 112
Cn1c(=O)c2c(ncn2CC2OCCO2)n(C)c1=O [Doxofylline] | 101 | 111 | 122 | 113 | 108 | 111 | 113 | 122
CC(=O)OCC(=O)[C@@]12N=C(C)O[C@@H]1C[C@H]1[C@@H]3CCC4=CC(=O)C=C[C@]4(C)[C@H]3[C@@H](O)C[C@@]12C [Deflazacort] | 90.6 | 90.3 | 97.1 | 77.3 | 89.6 | 92.4 | 95.6 | 99.2
CN(C)C(=N)NC(=N)N [Metformin hydrochloride] | 98.4 | 104 | 105 | 109 | 105 | 96.6 | 104 | 109
CNC1CCCN(c2c(F)cc3c(=O)c(C(=O)O)cn(C4CC4)c3c2OC)C1 (stereo unspecified) [Balofloxacin] | 103 | 93.5 | 101 | 107 | 101 | 99.2 | 99.3 | 107
O=C(O)c1cn(C2CC2)c2cc(N3CCNCC3)c(F)cc2c1=O [Ciprofloxacin] | 107 | 100 | 99.7 | 121 | 97.4 | 99.2 | 107 | 121
Nc1ccn([C@@H]2O[C@H](CO)[C@@H](O)C2(F)F)c(=O)n1 [Gemcitabine HCl] | 3.53 | 3.99 | 3.86 | 3.72 | 3.77 | 4.75 | 3.77 | 3.39
CCCCN1CCCCC1C(=O)Nc1c(C)cccc1C (stereo unspecified) [Bupivacaine hydrochloride] | 107 | 105 | 102 | 104 | 105 | 105 | 106 | 102
OCCN(CCO)c1nc(N2CCCCC2)c2nc(N(CCO)CCO)nc(N3CCCCC3)c2n1 [Dipyridamole] | 102 | 107 | 93.7 | 108 | 108 | 98.7 | 98 | 113
CCCCCCNC(=O)n1cc(F)c(=O)[nH]c1=O [Carmofur] | 102 | 83.8 | 51.6 | 18.3 | 99.2 | 81.2 | 44.3 | 15.1
Cc1c(-c2ccccc2)oc2c(C(=O)OCCN3CCCCC3)cccc2c1=O [Flavoxate HCl] | 96.7 | 102 | 108 | 108 | 103 | 101 | 106 | 109

SMILES | relative cell viability [1] | relative cell viability [2] | relative cell viability [3] | relative cell viability [4] | relative cell viability [5] | relative cell viability [6] | relative cell viability [7] | relative cell viability [8]
CO[C@H]1C[C@@H]2CC[C@@H](C)[C@@](O)(O2)C(=O)C(=O)N2CCCC[C@H]2C(=O)O[C@H]([C@H](C)C[C@@H]2CC[C@@H](OCCO)[C@H](OC)C2)CC(=O)[C@H](C)/C=C(\C)[C@@H](O)[C@@H](OC)C(=O)[C@H](C)C[C@H](C)/C=C/C=C/C=C/1C [Everolimus] | 79.5 | 75 | 73.9 | 87.5 | 70.4 | 66.9 | 66.5 | 69.7
Nc1ccc(/N=N/c2ccccc2)c(N)n1 [Phenazopyridine HCl] | 103 | 98.3 | 101 | 112 | 104 | 103 | 114 | 108
CN[C@@H]1[C@H](O)[C@H](NC)[C@H]2O[C@@]3(O)C(=O)C[C@@H](C)O[C@H]3O[C@@H]2[C@H]1O [Spectinomycin  hydrochloride] | 105 | 102 | 102 | 109 | 107 | 86.5 | 101 | 101
OC(CNCC(O)C1CCc2cc(F)ccc2O1)C1CCc2cc(F)ccc2O1 (stereo unspecified) [Nebivolol] | 106 | 109 | 106 | 112 | 103 | 107 | 112 | 115
C#CCN[C@@H]1CCc2ccccc21 [Rasagiline mesylate] | 94.8 | 96.7 | 98.2 | 102 | 93.3 | 92.9 | 99.4 | 108
COC(=O)[C@H](Cc1ccccc1)NC(=O)[C@@H](N)CC(=O)O [Aspartame] | 100 | 98 | 103 | 106 | 96.5 | 102 | 100 | 98.1
O=P(O)(O)C(O)(Cc1cccnc1)P(=O)(O)O [Risedronate sodium] | 103 | 112 | 107 | 122 | 111 | 107 | 121 | 116
CCN1CCN(c2cc(-c3ccc(F)cc3)c3c(n2)CCCCCC3)CC1 [Blonanserin] | 101 | 99.5 | 91.2 | 49.4 | 103 | 93.3 | 93.5 | 51.2
CCN[C@H]1CN(CCCOC)S(=O)(=O)c2sc(S(N)(=O)=O)cc21 [Brinzolamide] | 101 | 84.5 | 62.4 | 3.36 | 98.2 | 81.9 | 57.5 | 3.09
OCC(CO)N[C@H]1C[C@](O)(CO)[C@@H](O)[C@H](O)[C@H]1O [Voglibose] | 109 | 117 | 113 | 113 | 105 | 114 | 116 | 115
CC(C)NCC(O)COc1cccc2ccccc12 (stereo unspecified) [Propranolol HCl] | 99.8 | 109 | 103 | 109 | 107 | 100 | 92.5 | 106
C=C1CC[C@H](O)C/C1=C/C=C1\CCC[C@]2(C)[C@@H]([C@H](C)CCCC(C)C)CC[C@@H]12 [Vitamin D3] | 104 | 89.6 | 54.7 | 109 | 94.8 | 70.8 | 66.2 | 116
CC(C)(OCc1nn(Cc2ccccc2)c2ccccc12)C(=O)O [Bindarit] | 99.2 | 99.8 | 100 | 3.69 | 96.7 | 100 | 95.7 | 3.69
O=C(Nc1ccc([N+](=O)[O-])cc1Cl)c1cc(Cl)ccc1O [Niclosamide] | 10 | 3.13 | 58.1 | 17.5 | 8.34 | 2.9 | 56.2 | 7.03
CO[C@H]1O[C@@H]2O[C@@]3(C)CC[C@H]4[C@H](C)CC[C@@H]([C@H]1C)[C@@]24OO3 [Artemether] | 104 | 103 | 100 | 60.3 | 103 | 102 | 98.3 | 93.2
CCOC(=O)C1=C(C)NC(C)=C(C(=O)OC)C1c1cccc(Cl)c1Cl (stereo unspecified) [Felodipine] | 101 | 105 | 88.9 | 98.7 | 99.1 | 101 | 98 | 101
C#C[C@]1(O)CC[C@H]2[C@@H]3CCc4cc(OC)ccc4[C@H]3CC[C@@]21C [Mestranol] | 101 | 106 | 101 | 101 | 99.9 | 97.3 | 103 | 85.7
CN(Cc1cnc2nc(N)nc(N)c2n1)c1ccc(C(=O)N[C@@H](CCC(=O)O)C(=O)O)cc1 [Abitrexate] | 75.8 | 51.7 | 42.5 | 42 | 58.2 | 52.2 | 41.8 | 43.9
Nc1nc(Cl)nc2c1ncn2[C@@H]1O[C@H](CO)[C@@H](O)[C@@H]1F [Clofarabine] | 114 | 69.7 | 6.59 | 2.39 | 106 | 62.6 | 3.43 | 1.95
NC(=O)c1ncn([C@@H]2O[C@H](CO)[C@@H](O)[C@H]2O)c1N [Acadesine] | 90.2 | 102 | 102 | 116 | 103 | 103 | 110 | 117
O=C1O[C@H]([C@@H](O)CO)C([O-])=C1O.[Na+] [Sodium ascorbate] | 99.7 | 101 | 106 | 117 | 98.8 | 103 | 102 | 114
